According to PubChem BioAssay (Tox21):
Results filed as inconclusive are left out. Activity calls are given as the source filed them. Unless noted, calls follow the shape of the dose curve; as a rule, active = well fitted curve in the direction sought with a large enough effect in the repeat runs; inconclusive = weak or mixed curves; inactive = no such curve, though single readings can be large; an effect the other way counts as inactive or inconclusive.

Tests used:
[1] = qHTS assay to identify small molecule agonists of the vitamin D receptor (VDR) signaling pathway - cell viability counter screen (AID 743224); also: series mostly up to about 63 µM; nearly all actives have a fitted effect of over 50% in size
In short: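 Compounds were pin-transferred onto VDR-bla cells plated 4 h earlier; following 16 h incubation at 37C, cell viability was quantified by CellTiter-Glo luminescence after 30 min at room temperature.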

[2] = qHTS assay to identify small molecule antagonists of the vitamin D receptor (VDR) signaling pathway - cell viability counter screen (AID 743225); also: nearly all actives have a fitted effect of over 50% in size
In short: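 HEK293T VDR-bla; cpd + 1a,25-(OH)2D3 3 nM final, 16 h 37C/5% CO2; B/G FRET substrate 2 h RT; then CellTiter-Glo 30 min RT, luminescence.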

[3] = qHTS assay to identify small molecule agonists of the NFkB signaling pathway - cell viability counter screen (AID 1159515; calls by dose curve; also: series mostly up to about 61 µM; nearly all actives have a fitted effect of over 55% in size)
In short: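 Parallel cytotoxicity counter screen in ME-180 cells carrying an NFkB-response-element beta-lactamase reporter, 2,000 cells/well. Compound exposure lasted 5 hr at 37 C, 5% CO2. Cell viability was quantified by CellTiter-Glo luminescence.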

[4] = qHTS assay to identify small molecule agonists of the endoplasmic reticulum stress response signaling pathway - cell viability counter screen (AID 1159517; calls by dose curve;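 also: HeLa cells carrying an ER stress response element beta-lactamase reporter; series mostly up to about 61 µM; nearly all actives have a fitted effect of over 50% in size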)
In short: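 Cpd-treated ESRE-bla HeLa (5 hr, 37 C) → LiveBLAzer 2 hr RT → CellTiter-Glo 30 min RT → luminescence.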

[5] = qHTS assay to identify small molecule antagonists of the retinoid-related orphan receptor gamma (ROR-gamma) signaling pathway - cell viability counter screen (AID 1159520); also: nearly all actives have a fitted effect of over 50% in size; also: potency is read from the fitted curve at half-maximal effect
In short: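 Tet-on ROR gamma CHO cells (1,000/well) were plated 4 hr, given compounds in DMSO for 2 hr at 37 C, then induced with 1 uM final doxycycline for 16 hr. Viability was read as ATP by CellTiter-Glo luminescence after 30 min.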

[6] = qHTS assay to identify small molecule agonists of the AP-1 signaling pathway - cell viability counter screen (AID 1159525; calls by dose curve; also: nearly all actives have a fitted effect of over 55% in size)
In short: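 Each titration point was normalised to DMSO and tetra n-octyl ammonium bromide controls. The read was Cell Titer Glo luminescence after 30 min at RT, following 5 h compound exposure of ME-180 AP-1-bla cells at 37 °C.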

[7] = qHTS assay to identify small molecule agonists of the AP-1 signaling pathway (AID 1159526; calls by dose curve)
[8] = qHTS assay to identify small molecule agonists of the RXR signaling pathway - cell viability counter screen (AID 1159529)
In short: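 Steps: seed RXR-alpha-UAS-bla HEK 293T cells in assay medium containing 2% charcoal-stripped FBS; incubate 5 hr; add compounds in DMSO; incubate 16 hr at 37 C; after the bla read, add CellTiter-Glo and read luminescence at 30 min.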

[9] = qHTS assay to identify small molecule agonists of the retinoic acid receptor (RAR) signaling pathway (AID 1159553)
In short: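 Quantitative high-throughput format: the Tox21 10K library was tested on C3RL4 RARE-luciferase cells for 6 hr at 37 C and 5% CO2, with luminescence measured after a 30 min room-temperature reagent step.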

[10] = qHTS assay to identify small molecule antagonists of the retinoic acid receptor (RAR) signaling pathway (AID 1159552; also: nearly all actives have a fitted effect of over 50% in size)
In short: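 Retinol at 1 uM final stimulated RARE-luciferase expression in C3RL4 cells exposed to test compounds for 6 hr at 37 C. Reduced luminescence, read 30 min after detection reagent, indicated pathway antagonism.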

[11] = target: Nuclear receptor ROR-gamma (Homo sapiens) (UniProt P51449); test: qHTS assay to identify small molecule antagonists of the retinoid-related orphan receptor gamma (ROR-gamma) signaling pathway (AID 1159521)
In short: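 Cells were plated, rested 4 h at 37 C, exposed to compounds for 2 h, then given 1 uM final doxycycline hyclate to induce RORγ expression. After 16 h, ONE-Glo luminescence from the ROR response element reporter was measured.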

[12] = qHTS assay to identify small molecule antagonists of the retinoid acid receptor (RAR) signaling pathway - cell viability counter screen (AID 1159551); also: nearly all actives have a fitted effect of over 35% in size
In short: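 ATP-based viability, C3RL4 cells, 6 h at 37 C with 1 uM final retinol co-added after compound; luminescence read 30 min post CellTiter-Glo, RT.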

[13] = target: Retinoic acid receptor RXR-alpha (Homo sapiens) (UniProt P19793); test: qHTS assay to identify small molecule agonists of the RXR signaling pathway (AID 1159527; calls by dose curve; also: nearly all actives have a fitted effect of over 35% in size)
In short: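 Cells plated at 2,000/well, rested 5 hr at 37 C, pin-dosed with DMSO compound solutions, incubated 16 hr, then loaded with B/G FRET substrate for 2 hr at RT before dual-emission fluorescence reading.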

[14] = qHTS assay to identify small molecule antagonists of the estrogen related receptor (ERR) signaling pathway - cell viability counter screen (AID 1224818);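 also: series mostly up to about 46 µM; viability measured after 17.5 h of compound exposure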
In short: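 Quantitative high-throughput viability counter screen in ERR cells. Compounds (DMSO) incubated 17.5 h at 37 C; read-out was CellTiter-Fluor fluorescence.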

[15] = qHTS assay to identify small molecule antagonists of the estrogen related receptor signaling pathway with the pleiotropic PPARgamma coactivator (PGC) cell viability counter screen (AID 1224822; also: series mostly up to about 46 µM)
In short: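 Cytotoxicity in the PGC/ERR cell line is assessed with CellTiter-Fluor, read as fluorescence intensity 30 min after reagent addition, following 17.5 h compound treatment at 37 C.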

[16] = qHTS assay to identify small molecule agonists of the endoplasmic reticulum stress response signaling pathway (AID 1159516; active = well fitted activation curve with a large enough effect in the signal ratio in the repeat runs, not every such curve was filed as active; the % refers to the signal ratio)
In short: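 Using a HeLa line with an ESRE-driven beta-lactamase gene, agonist activity was measured by FRET substrate fluorescence (460 and 530 nm emission) after cells were treated with compounds for 5 hr at 37 C and 5% CO2.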

Measured: Potency

Chain of Retinoic acid receptor RXR-alpha (Homo sapiens) (P19793 whole entry, looked up): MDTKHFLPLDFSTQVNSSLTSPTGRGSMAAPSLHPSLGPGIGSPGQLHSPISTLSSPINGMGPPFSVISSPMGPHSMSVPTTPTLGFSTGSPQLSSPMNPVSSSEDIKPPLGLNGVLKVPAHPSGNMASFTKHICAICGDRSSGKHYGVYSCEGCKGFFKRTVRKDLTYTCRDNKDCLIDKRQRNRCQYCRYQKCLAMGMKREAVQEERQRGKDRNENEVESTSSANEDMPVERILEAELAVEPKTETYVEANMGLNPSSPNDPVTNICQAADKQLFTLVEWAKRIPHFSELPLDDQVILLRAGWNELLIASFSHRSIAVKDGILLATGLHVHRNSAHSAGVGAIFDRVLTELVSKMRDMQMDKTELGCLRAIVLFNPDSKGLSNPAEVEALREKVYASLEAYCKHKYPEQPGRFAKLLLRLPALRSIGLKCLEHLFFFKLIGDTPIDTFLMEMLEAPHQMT

CC(=O)[O][Al]
inactive: [1] | [2] | [3] | [4] | [5] | [6] | [7] | [8] | [9]

CCO[C@H](Cc1ccc(OCCc2ccc(OS(C)(=O)=O)cc2)cc1)C(=O)O
inactive: [1] | [2] | [3] | [5] | [6] | [7] | [8] | [10] | [9]

Cc1ccccc1S(=O)(=O)O
inactive: [1] | [2] | [3] | [4] | [11] | [7] | [8] | [12] | [10] | [9]

O=C(Cl)c1cc(C(=O)Cl)cc(C(=O)Cl)c1
inactive: [1] | [3] | [4] | [7] | [13] | [8] | [12] | [10]
active: [5] 61.1 µM

CC(=O)c1ccc2c(c1)N(CCCN(C)C)c1ccccc1S2
inactive: [1] | [2] | [3] | [4] | [5] | [6] | [13] | [12] | [9] | [14] | [15]

O=P(O)(OCc1ccccc1)OCc1ccccc1
inactive: [1] | [16] | [4] | [5] | [6] | [7] | [13] | [8] | [12] | [10] | [9]

Cc1ncc(CO)c(C=O)c1O
inactive: [1] | [2] | [3] | [4] | [5] | [7] | [13] | [8] | [10] | [9]

OC(CN1CCC(Cc2ccc(F)cc2)CC1)c1ccc(Cl)cc1 (stereo unspecified)
inactive: [16] | [4] | [5] | [6] | [8] | [12] | [10] | [14] | [15]

C/C=C/C=C/CO
inactive: [1] | [2] | [16] | [6] | [7] | [13] | [8]

CCCCC(CC)COC(=O)CCCCCCCCC(=O)OCC(CC)CCCC (stereo unspecified)
inactive: [1] | [2] | [16] | [4] | [6] | [7] | [13] | [8] | [12]

CCC(C)O (stereo unspecified)
inactive: [1] | [2] | [16] | [4] | [7] | [13] | [8] | [12] | [10] | [9]

CCOC(=O)C(=O)CCc1ccccc1
inactive: [1] | [2] | [16] | [4] | [5] | [6] | [7] | [13] | [8] | [12] | [10] | [9]
